Several values for one entry are separate records, joined by “and”; a condition that tells them apart may be missing. Equal values may be shown once. Records with an inconclusive call do not appear. Activity calls are given as the source filed them. Unless noted, calls follow the shape of the dose curve; as a rule, active = well fitted curve in the direction sought with a large enough effect; inconclusive = small, poorly fitted or top-dose-only effect, or another doubt; inactive = no such curve, though single readings can be large; an effect the other way counts as inactive or inconclusive.
Legend:
[1] = qHTS to identify inhibitors of the type 1 interferon - major histocompatibility complex class I in skeletal muscle: primary screen against the NCATS LOPAC collection (AID 1347405);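 also: lytic HiBiT luminescence reporting HLA-B protein level; % is scaled to controls: 0 for no effect and ±100 for the full control effect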
Method in brief: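 IFN-beta-stimulated (4 ng/ml) HLA-B HiBiT knock-in myoblasts, compound-treated 24 hrs up to 46 uM final; signal via LgBiT complementation and furimazine luminescence.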

[2] = qHTS for inhibitors of adenylyl cyclases using a fission yeast platform: a pilot screen against the NCATS LOPAC library (AID 1347410);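 also: plate controls were DMSO vehicle for no effect and DPI positive control for full effect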
Method in brief: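 S. pombe CHP2027 (AC9-GNAS-PDE4D2) carrying PKA-repressed fbp1-GFP, incubated 18 h at 30C in EMM with LOPAC compounds at up to 57 uM. GFP gain-of-signal read by laser scanning cytometry; DMSO negative control.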

[3] = target: Protein phosphatase 1D (Homo sapiens) (UniProt O15297); assay: RapidFire Mass Spectrometry qHTS Assay for Modulators of WT P53-Induced Phosphatase 1 (WIP1) (AID 1347424);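 also: amount of dephosphorylated VEPPL-S-QETFS peptide product formed by WIP1; series mostly up to about 63 µM; plate controls were DMSO wells for no effect and GSK830371 inhibitor control at 10 µM for full effect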
Method in brief: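 RapidFire mass spectrometry measured dephosphorylated peptide after 5 min room-temperature reaction of 2 uM VEPPL-pS-QETFS with 10 nM WIP1 (50 mM Tris-HCl pH 7.5, 30 mM MgCl2, 0.1 mM EGTA, BSA), following 1 hr compound preincubation; 1 uM isotope-labelled product standard.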

[4] = target: Protein phosphatase 1D (Homo sapiens) (UniProt O15297); assay: Rhodamine-PBP qHTS Assay for Modulators of WT P53-Induced Phosphatase 1 (WIP1) (AID 1347425); also: % of control where 0% means no effect
Method in brief: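 Steps: enzyme with Rh-PBP sensor and compounds, room-temperature incubation of 1 hr, baseline read, addition of VEPPL-pS-QETFS (10 uM final), kinetic fluorescence reads at 525/598 nm. Activity equals final minus baseline signal.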

[5] = Validation qHTS assay for inhibitors of Activation Induced Cytidine Deaminase (AID): UDG Counterscreen signal (AID 1347427); also: 0% is about no effect
Method in brief: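 Fluorescence at 560 nm excitation, 665 nm emission reports UDG signal after 250 mM NaOH (2x) addition and 30 min. Enzymes (AID 1 uM, UDG 2 U/mL, at 4/3x) preincubated 10 min with compound, then 4 h with 4x 250 nM DJC20/DJC23 substrate at room temperature.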

[6] = target: Single-stranded DNA cytosine deaminase (Homo sapiens) (UniProt Q9GZX7); assay: Validation qHTS assay for inhibitors of Activation Induced Cytidine Deaminase (AID): AID signal (AID 1347429); also: % is scaled to controls: 0 for no effect and ±100 for the full control effect
Method in brief: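 Compounds (up to 114 uM final) are tested against AID plus UDG using DJC20/DJC23 FRET substrate. Reactions incubate 4 hr at room temperature, receive NaOH for 30 min, and are read at Ex 540/Em 590 nm.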

[7] = Primary qHTS for inhibitors of La Crosse Virus (LACV) - induced cell death in SH-SY5Y cells (AID 1508616);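 also: top concentration of the series differs between compounds; 0% = infected DMSO wells and 100% = uninfected DMSO wells; higher means more rescue of cells from virus-induced death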
Method in brief: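 Screening measures cell viability in LACV-infected SH-SY5Y cultures. Compound was added before virus (0.01 MOI), and ATP was detected by luminescence 6 days later.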

[8] = target: Calcium and integrin-binding protein 1 (Homo sapiens) (UniProt Q99828); assay: Validation qHTS for Identification of Calcium Integrin Binding protein 1 (CIB1) Competitor (AID 1508618); also: % is scaled to controls: 0 for no effect and ±100 for the full control effect
Method in brief: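 In this qHTS validation, the LOPAC set (up to 114 uM) was tested for blocking CIB1 binding to a fluorescein-tagged alphaIIb peptide, with FP detection at 480/540 nm.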

[9] = target: Calcium and integrin-binding protein 1 (Homo sapiens) (UniProt Q99828); assay: Primary qHTS for Identification of Calcium Integrin Binding Protein 1 (CIB1) Competitor (AID 1508620);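 also: GST tagged CIB1 binding a fluorescein labelled alphaIIb integrin peptide tracer; top concentration of the series differs between compounds; % is scaled to controls: 0 for no effect and ±100 for the full control effect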
Method in brief: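 CIB1-GST (1 uM final) and compound incubated 15 min at room temperature before adding FITC-alphaIIb peptide tracer (100 nM final). Competition for binding read by fluorescence polarization (ex 480, em 540) after another 15 min at room temperature.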

[10] = Primary qHTS for small molecule stabilizers of the endoplasmic reticulum resident proteome: Secreted ER Calcium Modulated Protein (SERCaMP) assay (AID 1508630); also: % is scaled to controls: 0 for no effect and ±100 for the full control effect
Method in brief: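 The SH-SY5Y reporter protocol was run at 3 concentrations up to 38.3 uM (primary) or 11 concentrations (follow-up): 16 h compound, 100 nM thapsigargin for 4 h, then extracellular luciferase luminescence.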

[11] = A High-Content qHTS Against Drug Library for the Identification of Small Molecules that Inhibit DYT1 Early Onset Primary Dystonia-Associated Cell Pathology (AID 1645839; calls by dose curve; also: series mostly up to about 46 µM)
Method in brief: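 High-content imaging quantified EGFP-TorsinA mislocalization in HEK293-derived cells inducibly expressing DYT1 mutant torsinA, after 48 h exposure to compound given together with tetracycline induction. Cell count served as a toxicity channel alongside %pathology.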

[12] = target: Cytochrome P450 2D6 (Homo sapiens) (UniProt P10635); assay: Cytochrome P450 family 2 subfamily D member 6 (CYP2D6) small molecule antagonists: luciferase biochemical (cell-free) qHTS assay (AID 1645840; active = well fitted curve in the direction sought with a large enough effect in the repeat runs; an effect the other way counts as inactive or inconclusive; also: nearly all actives have a fitted effect of over 55% in size; also: potency is read from the fitted curve at half-maximal effect)
Method in brief: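 P450-Glo CYP2D6 system: proluciferin substrate converted by enzyme to luciferin, read by luminescence proportional to activity. Enzyme-substrate mix with compound 10 min at room temperature, then NADPH regeneration 1 h before detection reagent.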

[13] = target: Cytochrome P450 2C9 (Homo sapiens) (UniProt P11712); assay: Cytochrome P450 family 2 subfamily C member 9 (CYP2C9) small molecule antagonists: luciferase biochemical (cell-free) qHTS assay (AID 1645842; active = well fitted curve in the direction sought with a large enough effect in the repeat runs; an effect the other way counts as inactive or inconclusive; also: series mostly up to about 57 µM; % is scaled to controls: 0 for no effect and ±100 for the full control effect; nearly all actives have a fitted effect of over 55% in size)
Method in brief: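 P450-Glo CYP2C9 system: proluciferin substrate with enzyme in mix containing 0.4% BSA, 10 min at room temperature, then NADPH regeneration solution added and incubated 1 h at 37C. Detection reagent stopped reaction; luminescence read after 20 min as RLU.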

[14] = target: Papain (Carica papaya) (UniProt P00784); assay: Primary qHTS assay for inhibitors of the protease papain (AID 1645873);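 also: papain turnover of Z-FR-AMC read as the AMC fluorescence gain over 10 min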; also: potency is read from the fitted curve at half-maximal effect
[15] = qHTS to identify inhibitors of the type 1 interferon - major histocompatibility complex class I in skeletal muscle: primary screen against the NCATS Pharmaceutical Collection (AID 1347407)
Method in brief: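 Immortalized human myoblasts (C25cl48) with HiBiT knocked into endogenous HLA-B*08:01 were stimulated with 4.0 ng/ml IFN-beta and treated with compounds ([…] top 46 uM) for 24 hrs at 37 C. HiBiT lytic luminescence read.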

[16] = Cell Viability qHTS for small molecule stabilizers of the endoplasmic reticulum resident proteome (AID 1508629); conditions: cell viability counter-screen, 100 nM thapsigargin for final 4 h

Single-stranded DNA cytosine deaminase (Homo sapiens), sequence (Q9GZX7 whole entry, looked up): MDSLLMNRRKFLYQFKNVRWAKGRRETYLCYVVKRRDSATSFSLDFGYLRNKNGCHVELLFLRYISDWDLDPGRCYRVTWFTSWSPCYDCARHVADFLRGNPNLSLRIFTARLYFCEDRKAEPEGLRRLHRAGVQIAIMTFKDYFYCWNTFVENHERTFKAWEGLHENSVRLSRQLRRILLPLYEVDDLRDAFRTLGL
Calcium and integrin-binding protein 1 (Homo sapiens), sequence (Q99828 whole entry, looked up): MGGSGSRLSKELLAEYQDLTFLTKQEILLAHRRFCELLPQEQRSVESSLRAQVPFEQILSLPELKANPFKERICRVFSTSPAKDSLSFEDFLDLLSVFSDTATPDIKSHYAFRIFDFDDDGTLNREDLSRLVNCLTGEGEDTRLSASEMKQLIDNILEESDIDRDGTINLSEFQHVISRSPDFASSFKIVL
Protein phosphatase 1D (Homo sapiens), sequence (O15297 whole entry, looked up): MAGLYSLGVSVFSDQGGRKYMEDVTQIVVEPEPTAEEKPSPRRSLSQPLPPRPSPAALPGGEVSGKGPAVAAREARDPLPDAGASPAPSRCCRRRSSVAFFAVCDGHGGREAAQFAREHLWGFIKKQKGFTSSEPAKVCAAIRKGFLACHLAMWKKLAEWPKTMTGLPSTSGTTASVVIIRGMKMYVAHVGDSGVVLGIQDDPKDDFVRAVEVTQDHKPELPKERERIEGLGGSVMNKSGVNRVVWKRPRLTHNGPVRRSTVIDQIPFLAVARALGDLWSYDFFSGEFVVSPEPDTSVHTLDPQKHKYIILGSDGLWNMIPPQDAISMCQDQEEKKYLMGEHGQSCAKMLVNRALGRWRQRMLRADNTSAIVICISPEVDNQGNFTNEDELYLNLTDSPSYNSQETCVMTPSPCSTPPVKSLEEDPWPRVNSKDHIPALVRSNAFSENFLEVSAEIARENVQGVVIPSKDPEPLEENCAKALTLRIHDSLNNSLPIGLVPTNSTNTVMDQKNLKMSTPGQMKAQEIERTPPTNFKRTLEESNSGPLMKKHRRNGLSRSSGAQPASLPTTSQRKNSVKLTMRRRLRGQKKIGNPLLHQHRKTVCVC
Cytochrome P450 2D6 (Homo sapiens), sequence (P10635 whole entry, looked up): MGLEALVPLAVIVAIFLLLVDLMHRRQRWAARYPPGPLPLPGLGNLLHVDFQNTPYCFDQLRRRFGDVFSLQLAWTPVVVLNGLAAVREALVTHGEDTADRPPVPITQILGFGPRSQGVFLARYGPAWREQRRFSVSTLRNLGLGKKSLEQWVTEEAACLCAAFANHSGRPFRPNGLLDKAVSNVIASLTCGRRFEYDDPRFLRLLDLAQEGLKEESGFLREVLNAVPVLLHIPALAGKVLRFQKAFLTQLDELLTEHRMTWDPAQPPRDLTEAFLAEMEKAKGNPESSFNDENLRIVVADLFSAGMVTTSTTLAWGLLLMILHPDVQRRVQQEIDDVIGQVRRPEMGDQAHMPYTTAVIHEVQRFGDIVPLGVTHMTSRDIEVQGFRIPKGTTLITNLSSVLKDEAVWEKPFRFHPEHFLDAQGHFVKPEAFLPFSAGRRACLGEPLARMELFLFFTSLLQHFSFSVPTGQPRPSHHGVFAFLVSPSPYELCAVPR
Papain (Carica papaya), sequence (P00784 whole entry, looked up): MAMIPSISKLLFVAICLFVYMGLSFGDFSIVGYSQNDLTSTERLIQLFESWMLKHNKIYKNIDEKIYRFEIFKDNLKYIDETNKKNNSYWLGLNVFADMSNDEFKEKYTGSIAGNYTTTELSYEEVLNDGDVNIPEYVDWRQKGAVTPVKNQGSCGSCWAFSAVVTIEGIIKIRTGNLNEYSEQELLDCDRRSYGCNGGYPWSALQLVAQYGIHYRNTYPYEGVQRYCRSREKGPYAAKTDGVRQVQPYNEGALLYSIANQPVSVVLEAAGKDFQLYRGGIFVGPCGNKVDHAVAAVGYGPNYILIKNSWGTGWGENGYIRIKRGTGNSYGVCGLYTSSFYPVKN
Cytochrome P450 2C9 (Homo sapiens), sequence (P11712 whole entry, looked up): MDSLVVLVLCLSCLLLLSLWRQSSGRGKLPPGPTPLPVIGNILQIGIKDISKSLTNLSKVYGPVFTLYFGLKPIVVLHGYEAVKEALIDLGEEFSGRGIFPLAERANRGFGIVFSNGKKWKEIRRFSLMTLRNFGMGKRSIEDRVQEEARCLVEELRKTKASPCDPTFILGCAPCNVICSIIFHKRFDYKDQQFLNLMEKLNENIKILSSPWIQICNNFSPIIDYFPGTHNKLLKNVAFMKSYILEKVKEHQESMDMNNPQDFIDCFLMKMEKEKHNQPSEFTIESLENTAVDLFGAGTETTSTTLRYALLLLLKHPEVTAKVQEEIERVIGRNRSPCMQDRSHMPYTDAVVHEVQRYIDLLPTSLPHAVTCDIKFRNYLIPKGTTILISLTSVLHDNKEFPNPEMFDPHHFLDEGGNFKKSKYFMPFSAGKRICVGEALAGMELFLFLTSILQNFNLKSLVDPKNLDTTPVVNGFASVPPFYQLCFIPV

NC(Cc1ccc(Cl)cc1)C(=O)O (stereo not given)
inactive: Potency [1] | outcome [2] | activity change, negative = inhibition [3] 4.3% [at 0.505 µM] | activity change, negative = inhibition [4] -2.63% [at 0.575 µM] | outcome [5] | Potency [6] | Potency [7] | outcome [8] | activity change, negative = inhibition [9] -1.79% [at 1.07 µM] | Potency [10] | % pathology change, negative = correction [11] -28% [at 0.369 µM] | activity change, negative = inhibition [12] 5.71% [at 0.91 µM] | activity change, negative = inhibition [13] 10.6% [at 0.91 µM] | Potency [14]

NC1=NCC2c3ccccc3Cc3ccccc3N12 (stereo not given)
inactive: Potency [1] | Potency [15] | outcome [2] | Potency [3] | outcome [4] | Potency [6] | Potency [7] | outcome [8] | Potency [9] | Potency [10] | Potency [13] | Potency [14]

CO[C@@]1(NC(=O)CSCC#N)C(=O)N2C(C(=O)O)=C(CSc3nnnn3C)CS[C@@H]21
inactive: Potency [1] | outcome [2] | Potency [3] | outcome [4] | outcome [5] | Potency [6] | Potency [7] | outcome [8] | Potency [10] | Potency [11] | Potency [12] | Potency [13]

Brc1c(NC2=NCCN2)ccc2nccnc12
inactive: Potency [1] | Potency [15] | outcome [2] | outcome [4] | outcome [5] | Potency [7] | outcome [8] | Potency [9] | Potency [11] | Potency [13] | Potency [14]

NC(N)=NC(=O)Cc1c(Cl)cccc1Cl
inactive: Potency [1] | Potency [15] | outcome [2] | Potency [3] | outcome [4] | Potency [6] | Potency [7] | outcome [8] | Potency [9] | Potency [13] | Potency [14]

Nc1nc(N)c2nc(-c3ccccc3)c(N)nc2n1
inactive: Potency [1] | outcome [2] | Potency [3] | outcome [4] | outcome [5] | Potency [7] | outcome [8] | Potency [9] | Potency [10] | Potency [11]
active: Potency [14] 1120 nM

COCCc1ccc(OCC(O)CNC(C)C)cc1 (stereo not given)
inactive: Potency [1] | outcome [2] | Potency [3] | outcome [4] | Potency [6] | Potency [7] | outcome [8] | Potency [9] | Potency [11] | Potency [14]

C[C@@H](O)[C@H]1C(=O)N2C(C(=O)O)=C(SCCN=CN)C[C@H]12
inactive: Potency [15] | outcome [2] | Potency [3] | outcome [4] | outcome [5] | Potency [6] | Potency [7] | outcome [8] | Potency [9] | Potency [10] | Potency [14]

CCCCNc1ccc(C(=O)OCCN(C)C)cc1
inactive: Potency [15] | outcome [2] | Potency [3] | outcome [4] | outcome [5] | Potency [7] | outcome [8] | Potency [9] | max response [16] 13.7% and 3.85% and 11.6% | Potency [10] | Potency [11] | Potency [14]

CCc1cccc(N(C)C(N)=Nc2cccc3ccccc23)c1
inactive: Potency [15] | outcome [2] | Potency [3] | outcome [4] | Potency [6] | Potency [7] | outcome [8] | Potency [9] | max response [16] -28.6% | Potency [14]
active: Potency [12] 110 nM
